Measurements taken from the supplement of paper PMC12282887.
± gives the standard deviation of the averaged measurements.

Experiments:
Experiment in all cases: promoter activity interaction Z-score (Lux/OD deviation from empty-vector control); higher = stronger promoter induction by the compound
[1] = tested on: E. coli BW25113 acrABp lux reporter
Outline: (§1)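 Low-copy luxCDABE promoter reporters were carried by E. coli BW25113, either wild type or lacking one of three genes, grown in 40 µl LB Lennox in 384-well plates at 37°C. Each compound was run at four 1:2 dilutions in biological duplicates, with OD600 and luminescence read every 30 min for 12 h. Integration used 0–8 h for wild type and 1–9 h for deletion strains, and wells under 10% of the median growth value were removed. Luminescence normalised to growth was fitted against a control, and the Z-transformed residual is the score.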

[2] = tested on: E. coli BW25113 micFp lux reporter
Outline: as §1

[3] = tested on: E. coli BW25113 ompFp lux reporter
Outline: as §1

[4] = tested on: E. coli BW25113 robp lux reporter
Outline: as §1

[5] = tested on: E. coli BW25113 soxSp lux reporter
Outline: as §1

[6] = tested on: E. coli BW25113 tolCp lux reporter
Outline: as §1

[7] = 3.7 µg/ml, genetic background: wild type
[8] = 3.7 µg/ml, genetic background: ΔmarA
[9] = 3.7 µg/ml, genetic background: Δrob
[10] = 3.7 µg/ml, genetic background: ΔsoxS
[11] = 7.5 µg/ml, genetic background: wild type
[12] = 7.5 µg/ml, genetic background: ΔmarA
[13] = 7.5 µg/ml, genetic background: Δrob
[14] = 7.5 µg/ml, genetic background: ΔsoxS
[15] = 15 µg/ml, genetic background: wild type
[16] = 15 µg/ml, genetic background: ΔmarA
[17] = 15 µg/ml, genetic background: Δrob
[18] = 15 µg/ml, genetic background: ΔsoxS

With `CC[C@H]1OC(=O)[C@H](C)[C@@H](O[C@H]2C[C@@](C)(OC)[C@@H](O)[C@H](C)O2)[C@H](C)[C@@H](O[C@@H]2O[C@H](C)C[C@H](N(C)C)[C@H]2O)[C@](C)(OC)C[C@@H](C)C(=O)[C@H](C)[C@@H](O)[C@]1(C)O` [Clarithromycin] the “promoter activity interaction Z-score” value [1, 7] was 2.75 ± 0.78, the “promoter activity interaction Z-score” value [1, 8] was -0.666 ± 0.051 and the “promoter activity interaction Z-score” value [1, 9] was 2.53 ± 0.28. For the same compound, the “promoter activity interaction Z-score” value [1, 10] was 3.99 ± 2.9, the “promoter activity interaction Z-score” value [1, 11] was 4.86 ± 2 and the “promoter activity interaction Z-score” value [1, 12] was 0.0124 ± 0.014. For the same compound, the “promoter activity interaction Z-score” value [1, 13] was 3.88 ± 1.1, the “promoter activity interaction Z-score” value [1, 14] was 5.27 ± 0.95 and the “promoter activity interaction Z-score” value [1, 15] was 6.01 ± 2.6. The “promoter activity interaction Z-score” value [1, 16] was 5.11, the “promoter activity interaction Z-score” value [1, 17] was 8.62 ± 0.52 and the “promoter activity interaction Z-score” value [1, 18] was 7.67 ± 6.7. The “promoter activity interaction Z-score” value [2, 7] was 0.345 ± 0.84, the “promoter activity interaction Z-score” value [2, 8] was -0.264 ± 0.18 and the “promoter activity interaction Z-score” value [2, 9] was 0.13 ± 0.36. For the same compound, the “promoter activity interaction Z-score” value [2, 10] was 0.346 ± 0.31, the “promoter activity interaction Z-score” value [2, 11] was -0.0809 ± 0.56 and the “promoter activity interaction Z-score” value [2, 12] was -0.345 ± 0.18. The “promoter activity interaction Z-score” value [2, 13] was 0.0824 ± 0.022, the “promoter activity interaction Z-score” value [2, 14] was -0.272 ± 0.94 and the “promoter activity interaction Z-score” value [2, 15] was -2.17 ± 0.33. For the same compound, the “promoter activity interaction Z-score” value [2, 16] was -0.213 ± 0.3, the “promoter activity interaction Z-score” value [2, 17] was -0.078 ± 0.014 and the “promoter activity interaction Z-score” value [3, 7] was 4.02 ± 1.8. The “promoter activity interaction Z-score” value [3, 8] was 2.83 ± 2.5, the “promoter activity interaction Z-score” value [3, 9] was 3.22 ± 1.5 and the “promoter activity interaction Z-score” value [3, 10] was 4.01 ± 1.6. The “promoter activity interaction Z-score” value [3, 11] was 4.44 ± 2.9, the “promoter activity interaction Z-score” value [3, 12] was 4.37 ± 4.9 and the “promoter activity interaction Z-score” value [3, 13] was 3.77 ± 4.2. The “promoter activity interaction Z-score” value [3, 14] was 3.43 ± 1.9, the “promoter activity interaction Z-score” value [3, 15] was -0.0263 ± 3.9 and the “promoter activity interaction Z-score” value [3, 17] was -0.772. The “promoter activity interaction Z-score” value [3, 18] was -2.44, the “promoter activity interaction Z-score” value [4, 7] was -1.9 ± 0.13 and the “promoter activity interaction Z-score” value [4, 8] was -2.77 ± 0.23. The “promoter activity interaction Z-score” value [4, 9] was -1.66 ± 0.048, the “promoter activity interaction Z-score” value [4, 10] was -2.35 ± 0.33 and the “promoter activity interaction Z-score” value [4, 11] was -2.21 ± 0.12. The “promoter activity interaction Z-score” value [4, 12] was -2.09 ± 0.24, the “promoter activity interaction Z-score” value [4, 13] was -2.11 ± 0.083 and the “promoter activity interaction Z-score” value [4, 14] was -1.66 ± 0.9. For the same compound, the “promoter activity interaction Z-score” value [4, 15] was -4.75 ± 0.23, the “promoter activity interaction Z-score” value [4, 16] was -0.357 ± 0.99 and the “promoter activity interaction Z-score” value [4, 17] was -1.4. The “promoter activity interaction Z-score” value [5, 7] was 0.201 ± 0.071, the “promoter activity interaction Z-score” value [5, 8] was 0.637 ± 0.17 and the “promoter activity interaction Z-score” value [5, 9] was 0.258 ± 0.11. The “promoter activity interaction Z-score” value [5, 10] was 3.14 ± 1.1, the “promoter activity interaction Z-score” value [5, 11] was 1.35 ± 0.47 and the “promoter activity interaction Z-score” value [5, 12] was 1.62 ± 0.14. For the same compound, the “promoter activity interaction Z-score” value [5, 13] was 1.1974 ± 0.00038, the “promoter activity interaction Z-score” value [5, 14] was 3.99 ± 0.81 and the “promoter activity interaction Z-score” value [5, 15] was 0.664 ± 0.51. For the same compound, the “promoter activity interaction Z-score” value [5, 16] was 2.07 ± 0.33, the “promoter activity interaction Z-score” value [5, 17] was 1.44 ± 0.33 and the “promoter activity interaction Z-score” value [5, 18] was 1.96. For the same compound, the “promoter activity interaction Z-score” value [6, 7] was 1.16 ± 0.087, the “promoter activity interaction Z-score” value [6, 8] was 0.114 ± 1.9 and the “promoter activity interaction Z-score” value [6, 9] was 0.468 ± 0.18. The “promoter activity interaction Z-score” value [6, 10] was 2.16 ± 2.1, the “promoter activity interaction Z-score” value [6, 11] was 3.8 ± 1.3 and the “promoter activity interaction Z-score” value [6, 12] was 1.91 ± 0.99. For the same compound, the “promoter activity interaction Z-score” value [6, 13] was 1.62 ± 0.65, the “promoter activity interaction Z-score” value [6, 14] was 3.3 ± 1.4 and the “promoter activity interaction Z-score” value [6, 15] was 0.0472 ± 0.77. The “promoter activity interaction Z-score” value [6, 16] was 0.874 ± 2.2, the “promoter activity interaction Z-score” value [6, 17] was 1.26 ± 0.65 and the “promoter activity interaction Z-score” value [6, 18] was 3.6044 ± 0.00012.
